DAX1 inh-1: DAX1 (NR0B1) inhibition, primary screen; inhibition, % at 6.8 µM; actives 1.1% (n = 370,000); HEK293T StAR-luciferase reporter, SF-1/DAX-1 repression relief;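 active means inhibition above the mean over all tested compounds plus 3 SD, cut at about 3.6% in these data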;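 further: 0% = DAX-1 cells with DMSO and 100% = cells lacking DAX-1 with DMSO; higher inhibition means more luminescence from relief of DAX-1 repression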
ssDAF-12 act: activates DAF-12 receptor from parasite S. stercoralis; activation, % at 6.8 µM; actives 1% (n = 370,000); HEK293 ssDAF-12/GRIP1 lit1-tk-luc reporter, luminescence; % of 3 µM dafachronic acid response;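 active means activation above the mean over all tested compounds plus 3 SD, cut at about 0.9% in these data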;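 further: 0% = DMSO-only wells and 100% = 3 µM delta7-dafachronic acid wells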
hgDAF12 agonist: agonists of H. glycines DAF-12 nuclear receptor. HEK293 GAL4-hgDAF12 UAS-luciferase reporter, agonist luminescence; normalized to butyrate control. activation, % at 6.8 µM. actives 1.8% (n = 370,000). AID 687014;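 active means activation above a cutoff set at the mean of all screened compounds plus 3 SD, cut at about 10% in these data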;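 further: 0% = DMSO wells and 100% = sodium butyrate wells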
DAX1 inh-2: inhibitors of human orphan nuclear receptor DAX1 (NR0B1) | inhibition, % at 6.75 µM | HEK293 Gal4-DAX1 luciferase reporter, luminescence | actives 0.99% (n = 340,000) | P51843;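 active means inhibition above the mean over all tested compounds plus 3 SD, cut at about 4.2% in these data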;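 further: 0% = DAX1-transfected cells with DMSO and 100% = empty-vector control cells with DMSO; inhibition shows as a rise in luminescence from relieved DAX1 repression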
Target sequence (P51843 207-470 limits assumed): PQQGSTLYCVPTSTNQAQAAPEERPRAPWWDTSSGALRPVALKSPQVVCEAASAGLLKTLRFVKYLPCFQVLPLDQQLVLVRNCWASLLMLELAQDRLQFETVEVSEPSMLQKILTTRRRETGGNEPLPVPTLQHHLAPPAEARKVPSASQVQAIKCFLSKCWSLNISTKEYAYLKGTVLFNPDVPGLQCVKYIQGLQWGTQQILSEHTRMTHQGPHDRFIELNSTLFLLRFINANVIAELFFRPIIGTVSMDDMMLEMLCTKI
hcDAF-12 act: activates DAF-12 receptor from parasite H. contortus; HEK293 hcDAF-12 lit1-tk-luc reporter, luminescence; 0% DMSO, 100% Δ7-dafachronic acid; activation, % at 6.8 µM; actives 1.4% (n = 370,000); AID 652067;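 active means activation above the mean of all tested compounds plus 3 SD, cut at about 5.5% in these data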;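 further: 100% = response to 3 µM Δ7-dafachronic acid high control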
LXRb hcDAF ctr: counter-screen for hcDAF-12 agonists: agonists of human LXR-beta; shares compounds with hcDAF-12 act; HEK293 Gal4-LXR tk-luc reporter, luminescence, 24 h; normalized: DMSO 0%, positive control 100%; activation, % at 6.8 µM; 3,400 tested, under 10 active;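 active means mean percent activation of the reporter above a cutoff set as the average over tested compounds plus their standard deviation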
hcDAF12 conf: confirmation of H. contortus DAF-12 agonists. shares compounds with hcDAF-12 act. HEK293 hcDAF-12 lit1-tk-luc reporter, luminescence; % of Δ7-dafachronic acid response. activation, % at 6.8 µM. actives 61% (n = 3,400);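 active means mean activation across triplicate tests above the threshold derived from the earlier primary screen, cut at about 5.5% in these data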;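 further: 0% = DMSO only wells and 100% = 3 µM Δ7-dafachronic acid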
hgDAF12 ag: hgDAF-12 agonism, confirmation assay; shares compounds with hgDAF12 agonist; activation, % at 6.8 µM; actives 80% (n = 3,300); HEK293 GAL4-hgDAF12 luciferase reporter, agonist mode; percent of butyrate response;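 active means mean activation over triplicate wells above the hit cutoff derived from the earlier primary screen, cut at about 11% in these data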;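 further: 0% = DMSO low control and 100% = 2 mM sodium butyrate high control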
LXR ag 2: LXR-beta agonism as DAF-12 counter-screen; HEK293 Gal4-LXR luciferase reporter, 24 h; activation, % at 6.8 µM; AID 743051; 3,300 tested, under 10 active; shares compounds with hgDAF12 agonist;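 active means mean activation of the triplicate above a set limit carried over from the primary screen, none filed active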
* = called active by the depositor; · = no result given. Rows were chosen to be rich in hits. Some 4.1% of all compounds tested hit in one or more screens of this group.

SMILES	DAX1 inh-1	ssDAF-12 act	hgDAF12 agonist	DAX1 inh-2	hcDAF-12 act	LXRb hcDAF ctr	hcDAF12 conf	hgDAF12 ag	LXR ag 2
COC(=O)[C@]12C[C@H](CC(=O)N3CCSCC3)C(=O)N(Cc3ccco3)C1=C[C@H](C(C)C)O[C@@H]2C1CC1	0.6	-1.5	-3.3	·	-1.1	·	·	·	·
C[C@@H]1CCN(C2CC2)S(=O)(=O)c2c(cccc2N2CCC[C@@H]2CO)O1	0.2	-0.3	1.6	·	-1.1	·	·	·	·
CC(C)C[C@H](NC(=O)c1ccccc1)C(=O)N1CCC[C@H]1C(=O)NCc1ccccc1	-1.2	-0.4	-0.2	·	-0.5	·	·	·	·
COc1cc(OC)cc(C(=O)NNC(=S)Nc2ccccc2OC)c1	0.3	-1.7	2.3	2.2	1.6	·	·	·	·
CCc1cccc(NC(=O)c2cnn(-c3ccccc3)c2C)c1	3.1	0.1	18.9*	4.2	7.9*	1.4	3.7	15.9*	0.7
N=c1n(N)c2ccccc2n1CC(=O)c1ccc(Br)cc1	2.5	0.6	15.1*	3.5	8.1*	0.6	5.3	13.5*	0.5
CCNC(=S)/N=C(\N)Nc1nc(C)c2cc(C)ccc2n1	4.3*	-0.2	14.1*	4.6*	6.6*	1.0	7.6*	12.6*	0.5
Cc1cc(C(=O)COC(=O)c2ccc(O)cc2)c(C)n1CC(F)(F)F	4.2*	0.8	14.8*	1.7	8.9*	1.3	7.3*	17.7*	0.7
c1cncc(Cc2cc3ccccc3[nH]2)c1	-0.3	-0.5	-0.5	-0.7	3.9	·	·	·	·
CC(C)c1ccc(NC(=O)c2snc3ccc(Cl)cc23)cc1	3.8*	2.7*	19.7*	2.8	11.4*	1.4	12.1*	16.8*	0.8
COc1ccc(C(=O)O/N=C(\N)c2ccccc2)cc1	3.4	1.9*	14.4*	1.3	8.7*	1.8	6.7*	18.2*	1.0
CC(=O)Nc1cc2nn(-c3ccccc3)nc2cc1C	2.5	1.4*	18.1*	-1.3	7.0*	1.8	5.4	18.6*	0.7
Clc1cccc(Cc2c(-c3cccc(Cl)c3)nc3ccc(Br)cn23)c1	2.5	-1.0	5.8	·	1.2	·	·	·	·
COc1cc2ccccc2cc1C(=O)Nc1ccc(Cc2ccncc2)cc1	-2.5	-1.8	0.8	-1.5	-0.2	·	·	·	·
COC(=O)C1CCN(C(=O)COC(=O)c2ccc(=O)n(Cc3ccccc3)n2)CC1	2.0	-1.4	0.9	0.2	-0.1	·	·	·	·
CCOc1ccc(-c2c(=O)n(O)c3ccccc3[n+]2[O-])cc1	2.8	0.5	20.7*	0.7	7.8*	0.4	2.9	41.0*	0.6
Cc1ccc(N2C(=O)c3ccccc3NC2(C(=O)O)c2ccccc2)cc1Cl (stereo not given)	1.9	0.3	18.9*	4.8*	9.9*	0.0	2.8	12.3*	0.3
C=CCNc1ncnc2c1cnn2-c1ccc(OC)cc1	4.3*	0.9*	14.2*	3.6	6.6*	1.6	5.8*	17.2*	0.8
CCCCNS(=O)(=O)/C=C/c1cc(C)ccc1CNC(=O)OC(C)(C)C	-1.5	-1.8	-0.5	·	-4.0	·	·	·	·
CN(C)S(=O)(=O)c1cccc(C(=O)N/N=C\c2ccccc2)c1	0.2	-0.8	10.0	·	3.7	·	·	·	·
COc1cccc2nc3cc(C)c(C)cc3nc12	1.9	0.7	18.0*	-0.8	7.5*	1.4	12.4*	18.4*	1.1
CCn1c(SCC(=O)N2CCCCC2)nc2c([nH]c3ccccc32)c1=O	0.5	0.1	4.2	2.4	1.9	·	·	·	·
O=C(c1ccccc1)c1c[nH]c2ccccc12	0.3	-1.0	3.7	1.6	0.6	·	·	·	·

Screening data deposited in PubChem by The Scripps Research Institute Molecular Screening Center.
